Screens deposited in PubChem by National Center for Advancing Translational Sciences (NCATS).
Compounds with a hit are over-represented: about 4.7% of the library has one in this group of screens.
D1 PAM: potentiators of human D1 dopamine receptor; potentiation, % at 10 µM; AID 504651; 0.036% of 360,000 active; HEK293 TREx D1 cells, calcium flux, dopamine EC20 potentiation; in the data active = potentiation above about 30%; also: 0% is about no effect
D1 antagonist: blocks dopamine activation of the human D1 receptor; P21728; HEK293 TREx D1 cells, calcium flux, dopamine EC80; stronger effect = lower value; activity change, negative = inhibition, % at 10 µM; 3.2% of 360,000 active; AID 504652; in the data active = activity change below about -30%; also: % is scaled to controls: 0 for no effect and ±100 for the full control effect
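Tetracycline-induced HEK293 T-REx cells with force-coupled D1 receptor were loaded with a no-wash calcium dye. Compound was added after a 10 s baseline and read kinetically for 180 s; EC80 dopamine was then added and calcium flux followed another 180 s.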
TRHR enhancer-1: allosteric enhancers of human TRH receptor. P34981. TRHR cells, fluo-8 calcium fluorescence, EC20 TRH enhancement. enhancement, % at 2 µM. 0.66% of 360,000 active. AID 493056; in the data active = enhancement above about 30%; also: 0% is about no effect
Target sequence (P34981 whole entry, looked up): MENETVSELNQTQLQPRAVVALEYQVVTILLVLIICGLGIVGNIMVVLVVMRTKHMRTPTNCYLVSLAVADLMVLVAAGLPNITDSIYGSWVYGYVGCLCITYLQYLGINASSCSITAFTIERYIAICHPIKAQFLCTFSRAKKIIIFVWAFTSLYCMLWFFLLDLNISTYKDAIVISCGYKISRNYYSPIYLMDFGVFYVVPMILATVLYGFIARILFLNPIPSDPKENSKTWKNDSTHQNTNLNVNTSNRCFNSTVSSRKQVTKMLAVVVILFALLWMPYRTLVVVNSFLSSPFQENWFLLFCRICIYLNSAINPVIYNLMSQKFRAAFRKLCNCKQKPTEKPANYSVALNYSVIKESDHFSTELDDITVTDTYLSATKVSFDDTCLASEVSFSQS
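TRHR-expressing cells loaded with fluo-8 calcium dye were read kinetically (ex 480/em 530) during compound addition, then stimulated with an EC20 of TRH (10 nM final). Enhancement of the Gq-mediated intracellular calcium response was scored.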
D1 ag: agonists of human D1 dopamine receptor | HEK293 T-REx D1 cells, calcium flux, agonist mode | activation, % at 2 µM | P21728 | 1% of 360,000 active; in the data active = activation above about 30%; also: 0% is about no effect
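Inducible HEK293 T-REx D1 cells, force-coupled to calcium signalling, were plated at 4000 cells/well with tetracycline and held overnight at 30 C. After no-wash calcium dye loading, compound-evoked calcium rise over 180 s flagged agonists.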
TRHR agonist-1: agonists of human TRH receptor; 0.18% of 360,000 active; activation, % at 2 µM; P34981; TRHR cells, calcium flux fluo-8, FDSS agonist mode; in the data active = activation above about 30%; also: 0% is about no effect
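Agonist-mode FDSS calcium read (Ex 480/Em 530, 1 s cycles) in 1536-well TRHR cells with fluo-8 dye, after 10-cycle baseline and 23 nL compound addition; TRH at EC20 (10 nM final) added afterwards for the enhancer phase.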
TRHR enhancer-2: human TRH receptor allosteric enhancement confirmation | shares compounds with TRHR enhancer-1 | TRH receptor cell assay, enhancer confirmation qHTS | activity change, negative = inhibition, % at 46.1 µM | 970 tested, under 10 active;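 also: compound effect scored on response to added TRH at EC20 of 10 nM; 0% is about no effect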
TRHR agonist-2: confirmation of human TRH receptor agonists | Potency, µM (doses to about 46.1 µM), inactives show top-dose activation, most hits filed as activators | TRHR-expressing cells, agonist activation read-out | 8% of 970 active | shares compounds with TRHR enhancer-1; also: potency is read from the fitted curve at half-maximal effect; 0% is about no effect; nearly all actives have a fitted effect of over 75% in size
Starred values were filed as active, the others as inactive; ? = inconclusive; . = not tested or not shown. Unless noted, calls follow the shape of the dose curve; as a rule, active = well fitted curve in the direction sought with a large enough effect; inconclusive = small, poorly fitted or top-dose-only effect, or another doubt; inactive = no such curve, though single readings can be large; an effect the other way counts as inactive or inconclusive.

SMILES | D1 PAM | D1 antagonist | TRHR enhancer-1 | D1 ag | TRHR agonist-1 | TRHR enhancer-2 | TRHR agonist-2
CCC(=O)c1ccc(OCC(O)Cn2nnc3ccccc32)cc1 (stereo not drawn) | -2 | 24 | 3 | 3 | 0 | . | .
CN1CCN(c2nc(-c3cccnc3)nc3scc(-c4ccccc4)c23)CC1 | -5 | -8 | -8 | 2 | 0 | . | .
CCOc1cc(/C=C2/SC(=S)N(CC3CCCO3)C2=O)ccc1O (stereo not drawn) | 7 | 2 | 5 | 68* | 43* | ? | 16µM*
CC(C)C(=O)Nc1nnc(NC(=S)Nc2ccccc2)s1 | 11 | -7 | 50* | 3 | 0 | -3 | 1%
COc1ccc(OC)c(-c2nc3c(C#N)c[nH]n3c2NC2CCCCC2)c1 | -2 | -4 | -1 | 10 | 0 | . | .
CC1CC(C)CN(C(=O)COC(=O)c2ccc(Cl)nc2)C1 (stereo not drawn) | -5 | -18 | 45* | 1 | 1 | -1 | 1%
O=C(NC(=S)Nc1ccccc1Br)C1CCC1 | -4 | -19 | 62* | 7 | 0 | -7 | 3%
Cc1ccccc1NC(=S)N(Cc1cccnc1)Cc1ccccc1Cl | -6 | 11 | 47* | 2 | -1 | ? | 6%
COc1ccc(C(=O)c2sc3nc(-c4ccccc4)ccc3c2N)cc1OC | -5 | 1 | 2 | 57* | 44* | -3 | ?
Cc1c(Cl)cccc1NC(=O)Cn1c(=O)n(Cc2ccco2)c(=O)c2sc3ccccc3c21 | -1 | 2 | 1 | 7 | -1 | . | .
OC(Cn1cnnc1)c1ccccc1 (stereo not drawn) | 6 | 0 | 13 | 4 | 0 | . | .
Cc1ccc(NC(=O)c2nc(S(=O)(=O)Cc3ccc(F)cc3)ncc2Cl)cc1C | -3 | -37* | -15 | 4 | 2 | . | .
CC(=O)Nc1ccccc1-c1nc2ccccc2n(CC(=O)c2ccc(Br)cc2)c1=O | -2 | -7 | -4 | 5 | -1 | . | .
CN1CCS/C1=C\C=C1/SC(=S)N(CC(=O)O)C1=O | -7 | 6 | 2 | 129* | 29 | 23 | 21µM*
COc1ccc(N2C(=O)CS(=O)(=O)C23C(=O)N(Cc2ccccc2F)c2ccccc23)cc1Cl (stereo not drawn) | 2 | -9 | -10 | 9 | 1 | . | .
COc1ccc(Cl)cc1NC(=O)[C@H]1O[C@@H]2OC(C)(C)O[C@@H]2[C@H]2OC(C)(C)O[C@H]21 | 0 | 0 | -2 | 2 | 0 | . | .
Cc1ccc(NC(=O)COC(=O)CCCC2=NS(=O)(=O)c3ccccc3N2)cc1C | 8 | -6 | 11 | 2 | 0 | . | .
COc1ccc(NC(=O)c2cc3c(s2)-c2c(C)cccc2OC3)c(OC)c1 | -5 | 11 | 0 | 0 | 0 | . | .
CCOc1ccc(-c2cc(CCCC(=O)NCCc3ccc(SC)cc3)no2)cc1 | 0 | -7 | 7 | 2 | 0 | . | .
O=C(NC1CCCCC1)C(c1ccc2ncccc2c1)N(Cc1ccccc1)C(=O)c1cccs1 (stereo not drawn) | 4 | 17 | 59* | 1 | 1 | -6 | 1%
CCC(=O)NC1=C(NC(C)c2ccccc2)C(=O)c2ccccc2C1=O (stereo not drawn) | 5 | 5 | 50* | 3 | 0 | -5 | 2%
Cc1ccccc1CNC(=O)c1ccc2nc(SCc3ccc(F)cc3)n(C)c2c1 | -4 | -5 | 0 | 13 | 0 | . | .
Cc1cc(-c2nn(-c3ccccc3F)cc2CNCCc2cnc[nH]2)c(C)s1 | -2 | -5 | 51* | 3 | 0 | -2 | 1%
CCc1ccc(S(=O)(=O)/N=C2\C=C(NS(=O)(=O)c3ccccc3)C(=O)c3ccccc32)cc1 | -2 | -19 | 49* | -1 | -1 | -7 | 2%
COc1cc(/C=C2\SC(=S)N(NC(=O)c3ccc(O)c(OC)c3)C2=O)ccc1O | 5 | 26 | 3 | 73* | 45* | 5 | ?
SMILES | D1 PAM | D1 antagonist | TRHR enhancer-1 | D1 ag | TRHR agonist-1 | TRHR enhancer-2 | TRHR agonist-2
Nn1c(SCc2cccc3ccccc23)nnc1-c1ccco1 | -3 | -10 | 50* | 1 | -1 | -1 | 5%
CSc1ncc(Cl)c(C(=O)Nc2c(C(=O)c3ccc(C)cc3)oc3ccccc23)n1 | -2 | -4 | 0 | -1 | 0 | . | .
O=C(N/N=C/c1ccc(O)cc1)c1ccc(NC(=O)c2ccccc2Br)cc1 | -8 | -47* | -2 | 2 | 1 | . | .
CCC(Cc1ccccc1)NC(=O)C1=C(C)C(=O)OC12CCC(C)CC2 (stereo not drawn) | -4 | 20 | -1 | 0 | 0 | . | .
Cc1c(Nc2nc(-c3cccc([N+](=O)[O-])c3)cs2)c(=O)n(-c2ccccc2)n1C | -3 | 2 | 48* | 0 | 0 | -1 | 1%
CCCOc1ccc(C(=O)CCC(=O)OCC(=O)Nc2ccc(OCC)cc2)cc1 | -6 | -2 | 5 | 7 | 0 | . | .
CCCn1cccc(C(=O)Nc2ccc(OC)cc2)c1=O | -2 | -3 | 1 | 3 | 0 | . | .
COc1cccc(SCC2(O)CCN(C(=O)c3ccc(Cl)cc3)CC2)c1 | -1 | 0 | 59* | 3 | 0 | -5 | 0%
Cc1c(C(=O)Nc2ccc(S(=O)(=O)N(C)C3CCN(C)CC3)cc2)oc2c(Cl)cccc12 | -2 | -60* | -3 | 59* | 0 | . | .
CCOC(=O)CSc1ccc2nnc(-c3ccncc3)n2n1 | -5 | -16 | 52* | 0 | -1 | 4 | 3%
O=C(CN(Cc1ccccc1Cl)C(=O)c1csnn1)NCc1ccc2c(c1)OCO2 | -7 | -7 | 51* | -1 | 0 | -11 | 4%
Cc1ccc(S(=O)(=O)NCc2ccc(C(=O)NC3CCCCC3)cc2)cc1 | 11 | 4 | 77* | 3 | 0 | -6 | 0%
CCCSCCCNC(=O)CN1C(=O)COc2ccc(S(=O)(=O)N3CCCCCC3)cc21 | -5 | -20 | 25 | 4 | 1 | . | .
Cc1ccc(CCNC(=O)CCSCc2ccccc2Cl)cc1 | 0 | -3 | 2 | 2 | -1 | . | .
Cc1c(/C=N/Nc2ccc(F)cc2)c(O)n(C)c(=O)c1C#N | -3 | -14 | 8 | 3 | 2 | . | .
O=C(CN1CCN(c2ccccc2F)CC1)c1ccc(O)cc1O | -6 | -8 | 94* | 3 | 0 | -7 | -1%
COc1ccc(/C=C2\CC/C(=C\c3ccc(OC)cc3OC)C2=O)c(OC)c1 | -1 | 10 | -5 | 54* | 34* | 0 | 23µM*
CCO[C@H]1OC(C(=O)N2CCN(Cc3ccc4c(c3)OCO4)CC2)=C[C@@H](c2ccc(Br)cc2)[C@@H]1CCCO | -2 | -11 | 49* | 0 | 0 | -3 | 1%
O=C(c1ccc(F)cc1)C1CCN(C(=O)Nc2ccccc2Cl)CC1 | -2 | 4 | 50* | 3 | 0 | -2 | 1%
